From PubChem BioAssay (Tox21)
Inconclusive results are not listed. A call without a number means that no potency is given here. Calls of active or inactive are those of the source. Unless noted, calls follow the shape of the full dose curve.

How the values were obtained:
[1] = Nuclear factor erythroid 2-related factor 2/antioxidant responsive element (Nrf2/ARE) small molecule agonists: qHTS cell viability counter screen in human keratinocytes (AID 1919968; active = well fitted curve in the direction sought with a large enough effect in the repeat runs; an effect the other way counts as inactive or inconclusive; also: nearly all actives have a fitted effect of over 55% in size; also: potency is read from the fitted curve at half-maximal effect)
Summary of the method: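 Fluorescence read-out from CellTiter-Fluor after 1 h at 37 C. Wells held HaCaT-derived ARE-luciferase reporter cells (1,500/well) treated 23 h with DMSO-dissolved compounds. Run in the same wells as the luciferase agonist read.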

[2] = Nuclear factor erythroid 2-related factor 2/antioxidant responsive element (Nrf2/ARE) small molecule agonists: luciferase reporter gene qHTS assay in human keratinocytes (AID 1919969); also: nearly all actives have a fitted effect of over 35% in size
[3] = molecular target: Gonadotropin-releasing hormone receptor (Homo sapiens) (UniProt P30968); experiment: Human gonadotropin-releasing hormone receptor (GnRHR) small molecule agonists, calcium flux assay in GnRHR-HEK293 cells (AID 1920063); also: nearly all actives have a fitted effect of over 35% in size
Summary of the method: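 Calcium-dye fluorescence, Ex/Em=480/540, recorded every 1 sec over 3 min after compound addition to GnRHR-HEK293 cells. Cells had been seeded 18 hours earlier and dye-loaded for 1 hour at 37 C. Fifteen concentrations, triplicates.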

[4] = molecular target: KiSS-1 receptor (Homo sapiens) (UniProt Q969F8); experiment: Human kisspeptin (KISS1R) small molecule agonists, calcium flux assay in KISS1R-HEK293 cells (AID 1920064; active = well fitted curve in the direction sought with a large enough effect in the repeat runs; an effect the other way counts as inactive or inconclusive)
Summary of the method: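 Calcium flux read-out: kinetic fluorescence at Ex/Em=480/540, 1 s intervals over 3 min, after pin-tool compound addition to dye-loaded KISS1R-HEK293 cells. Fifteen concentrations, triplicates.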

[5] = G protein-coupled receptor (GPCR) small molecule agonists, calcium flux assay: HEK293 wild type cell line counter screen (AID 1920065)
Summary of the method: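 Agonist mode; 18 h seeding at 37 C, 1 h dye load at 37 C; compounds pinned from DMSO, ATP as positive control; kinetic fluorescence 480/540 nm, 3 min, 1 s reads; 15 concentrations, triplicate.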

[6] = p53 small molecule agonists, cell-based qHTS assay with human liver microsomes: qHTS cell viability counter screen (AID 1963579); also: nearly all actives have a fitted effect of over 45% in size
Summary of the method: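 Seed p53RE-bla cells at 4,000 per well; incubate 5 h at 37 C; add compound, human liver microsomes and NADPH; incubate 16 h at 37 C; add CellTiter-Glo; after 30 min at room temperature, read luminescence.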

[7] = p53 small molecule agonists, cell-based qHTS assay with rat liver microsomes: qHTS cell viability counter screen (AID 1963580); also: nearly all actives have a fitted effect of over 45% in size
Summary of the method: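 Luminescent ATP readout (CellTiter-Glo, 30 min at room temperature) reports viability of p53RE-bla HCT-116 cells after 16 h at 37 C with test compounds under metabolic activation by rat liver microsomes and NADPH at 0.5 mg/mL final each.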

[8] = p53 small molecule agonists, cell-based qHTS assay: qHTS cell viability counter screen (AID 1963581); also: nearly all actives have a fitted effect of over 45% in size; also: potency is read from the fitted curve at half-maximal effect
Summary of the method: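 Cytotoxicity read-out: ATP-based luminescence (CellTiter-Glo, 30 min RT) measured in the same wells as the p53 reporter assay, HCT-116 p53RE-bla cells, 16 h compound exposure at 37 C.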

[9] = p53 small molecule agonists, cell-based qHTS assay (AID 1963582; active = well fitted activation curve with a large enough effect in the signal ratio in the repeat runs, not every such curve was filed as active; the % refers to the signal ratio)
Summary of the method: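 Fluorescence intensity read-out of a beta-lactamase reporter under a p53 response element. Cells were exposed to DMSO-dissolved compounds for 16 h at 37 C, then developed with FRET substrate for 2 h at RT.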

[10] = molecular target: 5-hydroxytryptamine receptor 2A (Homo sapiens) (UniProt P28223); experiment: 5-hydroxytryptamine receptor 2A (HTR2A) small molecule antagonists, cell-based qHTS assay (AID 1963586); also: nearly all actives have a fitted effect of over 45% in size
Summary of the method: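 CHO cells stably expressing human HTR2A were plated for 18 h at 37 C, then loaded with calcium dye for 1 h. Compounds were preincubated 5 min at room temperature before DOI (4 nM solution) was added. Kinetic fluorescence was read for 3 min.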

[11] = molecular target: 5-hydroxytryptamine receptor 2A (Homo sapiens) (UniProt P28223); experiment: 5-hydroxytryptamine receptor 2A (HTR2A) small molecule agonists, cell-based qHTS assay (AID 1963587); also: nearly all actives have a fitted effect of over 30% in size
Summary of the method: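 HTR2A-CHO cells, plated 18 h at 37 C/5% CO2, dye-loaded 1 h at 37 C; compounds in DMSO added by pin tool (agonist mode). Intracellular calcium flux read as kinetic fluorescence on FDSS over 2 min at 1 s intervals.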

[12] = molecular target: Muscarinic acetylcholine receptor M1 (Homo sapiens) (UniProt P11229); experiment: Cholinergic receptor muscarinic 1 (CHRM1) small molecule antagonists, cell-based qHTS assay (AID 1963588); also: nearly all actives have a fitted effect of over 40% in size
Summary of the method: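 Compounds were tested at 15 concentrations in three independent runs. Dye-loaded CHRM1-CHO cells were exposed 5 min at room temperature before stimulation by acetylcholine added at 50nM. Intracellular calcium was read kinetically on FDSS for 3 min.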

[13] = molecular target: Muscarinic acetylcholine receptor M1 (Homo sapiens) (UniProt P11229); experiment: Cholinergic receptor muscarinic 1 (CHRM1) small molecule agonists, cell-based qHTS assay (AID 1963589); also: nearly all actives have a fitted effect of over 35% in size
Summary of the method: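 Calcium flux read-out: kinetic fluorescence at 1 sec intervals after pin-tool compound addition to dye-loaded CHRM1-CHO cells (human M1). Agonist mode; 15 concentrations tested in triplicate independent runs.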

[14] = cAMP Responsive Elements (CRE) small molecule agonists, cell-based qHTS assay (AID 1963590)
Summary of the method: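 Beta-lactamase reporter readout: LiveBLAzer B/G FRET substrate, 2 h at room temperature, added after 3 h compound treatment of CRE-bla HEK 293T cells at 37 C/5% CO2.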

[15] = cAMP Responsive Elements (CRE) small molecule antagonists, cell-based qHTS assay (AID 1963591; active = well fitted inhibition curve with a large enough effect in the signal ratio in the repeat runs, not every such curve was filed as active; the % refers to the signal ratio)
Summary of the method: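 HEK293T CRE-bla; 18 h preincubation; compound pin-transfer; NKH477 0.25 uM final, 3 h, 37 C; LiveBLAzer FRET substrate 2 h RT.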

[16] = molecular target: Beta-2 adrenergic receptor (Homo sapiens) (UniProt P07550); experiment: Adrenergic beta2 receptor (ADRB2) small molecule antagonists, cell-based qHTS assay (AID 1963592); also: series mostly up to about 92 µM; nearly all actives have a fitted effect of over 50% in size
Summary of the method: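 Assay format: CHO-ADRB2 cells, 18-20hr seeding at 37C/5% CO2, then compound plus 1nM isoproterenol agonist mix for 0.5hr RT. Homogeneous time-resolved fluorescence cAMP detection after 1hr, expressed as 665/615 nm ratio.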

[17] = molecular target: D(2) dopamine receptor (Homo sapiens) (UniProt P14416); experiment: Dopamine D2 receptor (DRD2) small molecule agonists, cell-based qHTS assay (AID 1963594); also: nearly all actives have a fitted effect of over 35% in size
Summary of the method: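 HEK293 cells stably expressing DRD2 were cultured 24 h at 37 C, then given Ro20-1724 (0.1 mM final) and compounds for 10 min at room temperature. NKH477 (200nM) was then added for 30 min. cAMP was read by HTRF.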

[18] = molecular target: D(2) dopamine receptor (Homo sapiens) (UniProt P14416); experiment: Dopamine D2 receptor (DRD2) small molecule antagonists, cell-based qHTS assay (AID 1963595; active = well fitted inhibition curve with a large enough effect in the signal ratio in the repeat runs, with a control signal flat; the % refers to the signal ratio)
Summary of the method: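 DRD2-HEK293; 0.1 mM Ro20-1724; cpd 10 min RT; NKH477 200 nM + quinpirole 12 nM, 30 min RT; HTRF cAMP (cAMP-d2/anti-cAMP cryptate), 665/620 nm ratio after 1 h.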

[19] = p53 small molecule agonists, cell-based qHTS assay with human liver microsomes (AID 1963577);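 also: p53 response element beta-lactamase reporter cells with liver microsomes plus NADPH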
Summary of the method: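 Cells carrying a p53-responsive bla reporter were rested 5 h (37 C, 5% CO2) before compound transfer. Human liver microsomes plus NADPH, 0.5 mg/mL final apiece, supplied metabolism during the 16 h 37 C exposure.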

[20] = molecular target: Beta-2 adrenergic receptor (Homo sapiens) (UniProt P07550); experiment: Adrenergic beta2 receptor (ADRB2) small molecule agonists, cell-based qHTS assay (AID 1963593);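 also: CHO cells stably overexpressing human ADRB2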
Summary of the method: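 CHO cells stably over-expressing ADRB2 were plated overnight at 37C, then dosed with compounds plus a stimulation mix containing 100uM IBMX and 25uM Ro-20-1724 for 0.5hr at room temperature. cAMP was measured by HTRF competition, 1hr.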

Sequence of KiSS-1 receptor (Homo sapiens) (Q969F8 whole entry, looked up): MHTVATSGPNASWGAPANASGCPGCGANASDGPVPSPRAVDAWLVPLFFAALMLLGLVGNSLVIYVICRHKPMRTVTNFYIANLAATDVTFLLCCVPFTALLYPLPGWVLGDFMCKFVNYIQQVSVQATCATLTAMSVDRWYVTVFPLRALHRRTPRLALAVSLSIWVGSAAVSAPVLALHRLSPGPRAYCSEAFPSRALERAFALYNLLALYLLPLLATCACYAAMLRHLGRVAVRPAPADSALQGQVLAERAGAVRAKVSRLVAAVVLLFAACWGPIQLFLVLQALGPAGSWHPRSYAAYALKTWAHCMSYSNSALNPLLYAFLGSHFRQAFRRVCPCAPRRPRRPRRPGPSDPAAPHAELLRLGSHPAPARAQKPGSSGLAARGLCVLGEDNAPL
Sequence of Muscarinic acetylcholine receptor M1 (Homo sapiens) (P11229 whole entry, looked up): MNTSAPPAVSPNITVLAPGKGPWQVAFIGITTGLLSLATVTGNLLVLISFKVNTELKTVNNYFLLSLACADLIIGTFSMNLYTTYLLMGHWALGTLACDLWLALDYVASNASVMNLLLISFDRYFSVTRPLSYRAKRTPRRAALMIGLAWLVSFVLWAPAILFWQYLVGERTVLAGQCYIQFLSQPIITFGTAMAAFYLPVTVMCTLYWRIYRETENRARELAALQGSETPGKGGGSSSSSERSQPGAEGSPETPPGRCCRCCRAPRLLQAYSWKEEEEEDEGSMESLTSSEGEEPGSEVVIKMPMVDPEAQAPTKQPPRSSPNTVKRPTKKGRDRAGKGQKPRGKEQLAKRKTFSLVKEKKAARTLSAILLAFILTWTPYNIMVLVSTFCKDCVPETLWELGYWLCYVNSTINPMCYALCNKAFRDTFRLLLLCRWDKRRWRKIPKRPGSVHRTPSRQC
Sequence of D(2) dopamine receptor (Homo sapiens) (P14416 whole entry, looked up): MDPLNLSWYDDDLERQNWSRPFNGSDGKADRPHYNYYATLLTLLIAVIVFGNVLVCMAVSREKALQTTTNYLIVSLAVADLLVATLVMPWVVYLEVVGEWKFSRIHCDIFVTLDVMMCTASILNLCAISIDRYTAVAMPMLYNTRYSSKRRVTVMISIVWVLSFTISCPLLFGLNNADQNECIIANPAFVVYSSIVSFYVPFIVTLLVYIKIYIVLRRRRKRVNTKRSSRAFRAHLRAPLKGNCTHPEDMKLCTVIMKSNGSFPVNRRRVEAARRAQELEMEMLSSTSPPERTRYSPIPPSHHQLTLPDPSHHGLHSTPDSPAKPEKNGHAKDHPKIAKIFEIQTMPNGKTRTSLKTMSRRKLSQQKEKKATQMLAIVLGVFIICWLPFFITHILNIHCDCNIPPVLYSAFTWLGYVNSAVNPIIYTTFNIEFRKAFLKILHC
Sequence of Gonadotropin-releasing hormone receptor (Homo sapiens) (P30968 whole entry, looked up): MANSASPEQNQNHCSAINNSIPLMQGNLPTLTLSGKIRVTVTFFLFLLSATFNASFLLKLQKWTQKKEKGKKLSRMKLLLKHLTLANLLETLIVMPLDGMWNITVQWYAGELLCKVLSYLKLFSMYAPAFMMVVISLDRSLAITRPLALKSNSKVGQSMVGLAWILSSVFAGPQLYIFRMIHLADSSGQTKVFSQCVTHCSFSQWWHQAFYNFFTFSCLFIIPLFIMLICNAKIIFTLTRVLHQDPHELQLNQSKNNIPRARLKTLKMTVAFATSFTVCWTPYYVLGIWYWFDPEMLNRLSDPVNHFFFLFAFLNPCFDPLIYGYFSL
Sequence of 5-hydroxytryptamine receptor 2A (Homo sapiens) (P28223 whole entry, looked up): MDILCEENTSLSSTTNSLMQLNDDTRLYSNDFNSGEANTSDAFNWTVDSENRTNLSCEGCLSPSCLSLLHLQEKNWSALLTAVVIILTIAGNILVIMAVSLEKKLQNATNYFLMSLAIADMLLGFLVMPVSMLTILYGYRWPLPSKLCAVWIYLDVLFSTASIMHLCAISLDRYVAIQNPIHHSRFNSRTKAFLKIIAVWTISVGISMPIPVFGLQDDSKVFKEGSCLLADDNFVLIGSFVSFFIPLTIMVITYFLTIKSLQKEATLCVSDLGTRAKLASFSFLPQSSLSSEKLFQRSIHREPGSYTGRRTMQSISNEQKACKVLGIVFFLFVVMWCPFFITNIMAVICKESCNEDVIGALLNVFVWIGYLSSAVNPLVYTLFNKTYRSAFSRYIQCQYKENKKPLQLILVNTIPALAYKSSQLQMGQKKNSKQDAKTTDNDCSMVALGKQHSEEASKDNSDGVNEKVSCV
Sequence of Beta-2 adrenergic receptor (Homo sapiens) (P07550 whole entry, looked up): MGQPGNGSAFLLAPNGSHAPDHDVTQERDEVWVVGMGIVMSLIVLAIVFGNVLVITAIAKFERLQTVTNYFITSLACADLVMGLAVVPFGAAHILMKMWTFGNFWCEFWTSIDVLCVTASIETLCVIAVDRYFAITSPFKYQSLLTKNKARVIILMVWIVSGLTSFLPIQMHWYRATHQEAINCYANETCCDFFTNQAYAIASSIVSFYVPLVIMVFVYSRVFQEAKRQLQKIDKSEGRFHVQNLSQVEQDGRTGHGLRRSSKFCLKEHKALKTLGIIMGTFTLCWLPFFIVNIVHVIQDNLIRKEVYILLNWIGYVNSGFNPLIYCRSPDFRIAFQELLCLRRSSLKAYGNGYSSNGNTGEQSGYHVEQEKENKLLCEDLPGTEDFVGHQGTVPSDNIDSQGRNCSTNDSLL

| Compound | Potency [1] | Potency [2] | Potency [3] | Potency [4] | Potency [5] | Potency [6] | Potency [7] | Potency [8] | Potency [9] | Potency [10] | Potency [11] | Potency [12] | Potency [13] | Potency [14] | Potency [15] | Potency [16] | Potency [17] | Potency [18] | Potency [19] | Potency [20] |
| --- | --- | --- | --- | --- | --- | --- | --- | --- | --- | --- | --- | --- | --- | --- | --- | --- | --- | --- | --- | --- |
| CC(C)(CCC(=O)O)C(=O)O | inactive | inactive | inactive | inactive | inactive | inactive | inactive | inactive | inactive | inactive | inactive | inactive | inactive | inactive | inactive | inactive | inactive | inactive |  |  |
| CCCCOCCCC | inactive | inactive | inactive | inactive | inactive |  | inactive | inactive | inactive | inactive | inactive | inactive |  | inactive | inactive | inactive | inactive | inactive | inactive | inactive |
| C=C1[C@H]2CC[C@@H]3[C@H]2C(C)(C)CCC[C@]13C | inactive | inactive | inactive | inactive | inactive | inactive | inactive | inactive | inactive | inactive | inactive | inactive | inactive | inactive | inactive | inactive | inactive | inactive |  | inactive |
| COc1ccc(NC(C)=O)cc1 | inactive | inactive | inactive | inactive | inactive | inactive | inactive | inactive | inactive | inactive | inactive | inactive | inactive | inactive | inactive | inactive | inactive | inactive |  | inactive |
| Clc1ccc(C(c2ccccc2Cl)C(Cl)Cl)cc1 (centres undefined) | 61.1 µM (active) | inactive | inactive | inactive | inactive | inactive | inactive | 40.8 µM (active) | inactive |  |  |  |  |  | inactive | inactive | inactive |  | inactive | inactive |
| CCCOC(C)=O | inactive | inactive | inactive | inactive | inactive |  | inactive | inactive | inactive | inactive | inactive | inactive | inactive | inactive | inactive | inactive | inactive | inactive | inactive |  |
| CCN(Cc1cccc(S(=O)(=O)O)c1)c1ccccc1 | inactive | inactive | inactive | inactive | inactive | inactive | inactive | inactive | inactive | inactive | inactive | inactive | inactive | inactive | inactive | inactive | inactive |  |  |  |
| Cc1oc(C)c(C(=O)Nc2ccccc2)c1C | inactive | inactive | inactive | inactive | inactive | inactive | inactive | inactive | inactive | inactive | inactive | inactive | inactive |  | inactive | inactive | inactive | inactive |  | inactive |
| CC(C)(CC(=O)O)C(=O)O | inactive | inactive | inactive | inactive | inactive | inactive | inactive | inactive |  | inactive |  | inactive | inactive | inactive | inactive | inactive | inactive | inactive | inactive | inactive |
